The values below come from PubChem BioAssay AID488815 (Broad Institute, 2010).

Results with a measured potency or affinity are listed apart. Inconclusive results are not listed. Calls of active or inactive are those of the source. How the calls were made is not given here.

The target in this assay is CAAX prenyl protease 1 (Saccharomyces cerevisiae (strain ATCC 204508 / S288c)) (UniProt P47154). Put plainly: yeast CAAX protease Ste24 inhibition – biochemical, S. cerevisiae, plate reader, cherry-pick, dose response (AID 488815).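 Further: 0% = neutral control wells and -100% = no enzyme wells.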 The settings on record: series mostly up to 10 µM; activity change, negative = inhibition: at the top concentration.
Chain of CAAX prenyl protease 1 (Saccharomyces cerevisiae (strain ATCC 204508 / S288c)) (P47154 whole entry, looked up): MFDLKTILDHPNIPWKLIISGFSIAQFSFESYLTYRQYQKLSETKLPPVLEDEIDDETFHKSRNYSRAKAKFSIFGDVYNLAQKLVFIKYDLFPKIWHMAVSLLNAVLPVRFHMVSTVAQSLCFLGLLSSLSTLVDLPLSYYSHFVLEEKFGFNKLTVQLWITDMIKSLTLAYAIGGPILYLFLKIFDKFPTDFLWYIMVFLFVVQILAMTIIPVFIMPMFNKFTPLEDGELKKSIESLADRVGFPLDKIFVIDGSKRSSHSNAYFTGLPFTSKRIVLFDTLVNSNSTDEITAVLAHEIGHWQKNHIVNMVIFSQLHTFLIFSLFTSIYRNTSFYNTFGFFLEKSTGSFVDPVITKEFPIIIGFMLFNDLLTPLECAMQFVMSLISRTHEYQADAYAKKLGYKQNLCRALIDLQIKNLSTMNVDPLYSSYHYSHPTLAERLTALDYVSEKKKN
Take `COc1ccc(Cc2nc3ccc(C(=O)N4CCCC4)cc3o2)cc1`: the “activity change, negative = inhibition” value is 7.28% (inactive).

Take `Cc1cccc(-c2nnc(SCc3ccc(C#N)cc3)n2Cc2ccco2)c1`: the “activity change, negative = inhibition” value was 11.9% (inactive).

`COc1cccc(-c2nc(C#N)c(N3CCN(C(=O)c4ccco4)CC3)o2)c1`: the “activity change, negative = inhibition” value is 20.7% (inactive).

Turning to `Cc1nc(SC(C(=O)c2ccccc2)c2ccccc2)nc2ccccc12` (stereo not given), the “activity change, negative = inhibition” value is 23% (inactive).

Regarding `CCCCOC(=O)Nc1nc(C)c(C(=O)OCC)s1`, the “activity change, negative = inhibition” value was 20.5% (inactive).

As for `Cc1nc2c(C)cccn2c(=O)c1NC(=O)COc1ccccc1`, the “activity change, negative = inhibition” value was -175% (inactive).

Consider `O=C(Nc1ccc(F)cc1)Oc1ccccc1N1CCOCC1`, for which the “activity change, negative = inhibition” value is 15.4% (inactive).

With `CCN(CC)CCN(C(=O)c1ccc2ccccc2c1)c1nc2ccc(F)cc2s1`, the “activity change, negative = inhibition” value was 18.9% (inactive).

On to `CN(C)CCN(C(=O)c1ccc2ccccc2c1)c1nc2ccc(F)cc2s1`, for which the “activity change, negative = inhibition” value was 41.2% (inactive).

With `CCOc1ccc(OCC)c(NC(=O)c2nnn(CC(=O)Nc3cc(C)cc(C)c3)c2N)c1`, the “activity change, negative = inhibition” value was -6.76% (inactive).

Take `COC(C[C@@H](O)C[C@H](O)[C@H](C)OCc1ccccc1)OC`: the “activity change, negative = inhibition” value was 10.2% (inactive).

As for `COc1ccccc1/C=C/C=N/NC(=O)CN1CCN(S(=O)(=O)c2ccc(C)cc2)CC1`, the “activity change, negative = inhibition” value is 10.8% (inactive).

As to `Cc1ccc(/C=N/NC(=O)c2nnn(-c3nonc3N)c2C(C)C)o1`, the “activity change, negative = inhibition” value was 12.8% (inactive).

Take `C/C(CC(=O)NCc1ccco1)=N\NC(=O)c1ccc([N+](=O)[O-])cc1Cl`: the “activity change, negative = inhibition” value is 51.8% (inactive).

Consider `COc1ccc(-n2nc(C(=O)NCC(=O)N3CCC(C)CC3)c3ccccc3c2=O)cc1`, for which the “activity change, negative = inhibition” value is 23.7% (inactive).

For `COc1ccc(C2CC(c3ccccc3)=NN2C(=O)c2ccc(Cl)c([N+](=O)[O-])c2)cc1` (stereo not given), the “activity change, negative = inhibition” value is 3.76% (inactive).

In the case of `O=C(Nc1ccccc1-c1nc2ccccc2[nH]1)c1ccc(N2C(=O)CCC2=O)cc1`, the “activity change, negative = inhibition” value was 30.1% (inactive).

Consider `Nc1nonc1-n1nnc(C(=O)N/N=C/c2ccoc2)c1CSc1ccccc1`, for which the “activity change, negative = inhibition” value is 8.69% (inactive).

For the compound `COc1cccc(/C=N/NC(=O)c2nnn(-c3nonc3N)c2C(C)C)c1OCc1ccc(F)cc1`, the “activity change, negative = inhibition” value was 14.3% (inactive).

In the case of `COc1ccc(/C=N/NC(=O)c2ccc(Cl)cc2)cc1COC(C)=O`, the “activity change, negative = inhibition” value is 28.9% (inactive).

Take `O=c1c(-c2ccccc2)c(O)c2ccccc2n1-c1ccccc1`: the “activity change, negative = inhibition” value is 8.18% (inactive).

Regarding `CC(=O)N(C)c1ccc(NC(=O)/C=C/c2ccccc2Cl)cc1`, the “activity change, negative = inhibition” value is -7.71% (inactive).

Consider `COC(C/C=C/[C@H](O)[C@H](C)OCc1ccccc1)OC`, for which the “activity change, negative = inhibition” value was 37.1% (inactive).

Regarding `O=C(O)c1ccc2cccc(Cl)c2c1O`, the “activity change, negative = inhibition” value was 14% (inactive).

In the case of `O=C1CCCC(O)=C1N=Nc1ccc2ncsc2c1`, the “activity change, negative = inhibition” value was -2.85% (inactive).

On to `O=C(Nc1ccc2c(c1)CCC2)c1ccccc1Br`, for which the “activity change, negative = inhibition” value was -24% (inactive).

As to `CC(=O)c1c(O)cc(O)c(C(C)=O)c1O`, the “activity change, negative = inhibition” value was 15.9% (inactive).

In the case of `COc1ccc(Br)cc1C(=O)Nc1cc(C)cc(C)c1`, the “activity change, negative = inhibition” value was 16.2% (inactive).

As to `COc1nc(-c2ccccc2)ccc1-c1noc(-c2ccccc2F)n1`, the “activity change, negative = inhibition” value was 1.66% (inactive).

For `CC(C)N1CCN(S(=O)(=O)c2ccc3ccccc3c2)CC1`, the “activity change, negative = inhibition” value is 4.94% (inactive).

Regarding `CCOc1ccc(N(CC(=O)NC2CC3CCC2C3)S(=O)(=O)c2ccccc2)cc1` (stereo not given), the “activity change, negative = inhibition” value is 22.7% (inactive).

For the compound `O=C(COC(=O)c1ccccc1Cc1ccccc1)NC1CCS(=O)(=O)C1` (stereo not given), the “activity change, negative = inhibition” value is 8.64% (inactive).

For the compound `Cc1ccc(C2(COC(=O)C(C)C)CO2)c(OC(=O)C(C)C)c1` (stereo not given), the “activity change, negative = inhibition” value is 38.2% (inactive).

On to `Cc1ccc2nc(N(CCN(C)C)C(=O)c3ccc4ccccc4c3)sc2c1`, for which the “activity change, negative = inhibition” value was 34.5% (inactive).

For `COC(C/C=C/[C@H](O)[C@@H](C)OCc1ccccc1)OC`, the “activity change, negative = inhibition” value was 17% (inactive).

Regarding `Cc1cccc(N2CCc3c2nc2ccc(Br)cc2c3N)c1`, the “activity change, negative = inhibition” value was -23.1% (inactive).

On to `CCCCCCCCNC(C)C(O)c1ccc(SC(C)C)cc1` (stereo not given), for which the “activity change, negative = inhibition” value was 19.5% (inactive).

`Cc1cc(NC(=O)c2oc3ccccc3c2C)ccc1-n1cnnn1`: the “activity change, negative = inhibition” value was 12.4% (inactive).

For `COc1ccc(C)cc1NC(=O)CCC(=O)Nc1ccc2nc(N3CCN(C)CC3)cc(C)c2c1`, the “activity change, negative = inhibition” value is -16.4% (inactive).

For the compound `CC(C)C(=O)Nc1cccc(NC(=S)NC(=O)C(c2ccccc2)c2ccccc2)c1`, the “activity change, negative = inhibition” value was 0.694% (inactive).
